# From the antibiotic and cytotoxicity screens of Wong et al. (2023)
# The campaign covered roughly 39,000 compounds. About 3,300 (8.5%) were called active. For the sample, actives were picked, then their nearest neighbours and some compounds at random.
# System: HepG2
# Assay: cytotoxicity call (relative viability < 0.9)
# Details: 10 µM
row,SMILES,cytotoxicity call
1,C[C@H](CO)N1C[C@H](C)[C@@H](CN(C)CC2CCCCC2)OCCCC[C@H](C)Oc2ccc(NC(=O)Cc3ccccc3)cc2C1=O,inactive
2,C[C@@H]1CN([C@@H](C)CO)S(=O)(=O)c2ccc(Br)cc2O[C@H]1CN(C)C(=O)c1ccccc1,inactive
3,COCCCOc1ccnc(CS(=O)c2nc3ccccc3[n-]2)c1C.[Na+] (configuration not stated),inactive
4,Cc1c(NC(=O)c2cc3c(s2)CCCC3)cccc1-c1cn(C)c(=O)c(Nc2ccc([C@H]3C(=O)N(C)CCN3C)cc2)n1,inactive
5,Cc1noc(C)c1S(=O)(=O)Nc1ccc2c(c1)C(=O)N([C@H](C)CO)C[C@H](C)[C@@H](CN(C)Cc1ccccc1)O2,inactive
6,CN(C)CCOC(C)(c1ccccc1)c1ccccn1.O=C(O)CCC(=O)O (configuration not stated),inactive
7,O=C(C[C@H]1C[C@@H]2c3cc(NC(=O)Nc4ccc(C(F)(F)F)cc4)ccc3O[C@@H]2[C@@H](CO)O1)NC1CCCCC1,inactive
8,COc1ccccc1C(=O)Nc1ccc2c(c1)C(=O)N(C)[C@H]1CC[C@@H](CC(=O)NCc3ccc(Cl)c(Cl)c3)O[C@@H]1CO2,active
9,CN(C)CC#Cc1ccc([C@@H]2[C@@H](CO)N3C(=O)CN(C(=O)CN(C)C)C[C@@H]23)cc1,inactive
10,COc1ccc([Si](C)(C)[C@H]2[C@H](CCO)O[C@@]3(C(=O)N(Cc4ccc(N5C(=O)c6ccccc6Oc6ccccc65)cc4)c4ccccc43)[C@@H]2C)cc1,active
11,C[C@H]1CN([C@@H](C)CO)C(=O)CCCn2nncc2CO[C@@H]1CN(C)C(=O)C1CC1,inactive
12,O=C1COC[C@@H](c2ccccc2)N1,inactive
13,Cc1n[nH]c(C)c1S(=O)(=O)N1CCCC1,inactive
14,C[C@H]1CN([C@@H](C)CO)C(=O)Cc2cc(NC(=O)Nc3ccc(C(F)(F)F)cc3)ccc2O[C@H]1CN(C)Cc1ccccc1,active
15,C[C@@H]1CN([C@H](C)CO)C(=O)Cc2cc(NS(=O)(=O)c3ccc(Cl)cc3)ccc2O[C@@H]1CN(C)C,inactive
16,CC(C)NC(=O)Nc1ccc2c(c1)C(=O)N([C@H](C)CO)C[C@H](C)[C@H](CN(C)Cc1ccccc1)OCCCC[C@H](C)O2,inactive
17,Nc1ncn([C@@H]2C[C@H](O)[C@@H](CO)O2)c(=O)n1,inactive
18,CC(C)NC(=O)Nc1cccc2c1O[C@@H](CN(C)Cc1ccc(-c3ccccc3)cc1)[C@@H](C)CN([C@@H](C)CO)C2=O,inactive
19,COCC(=O)Nc1ccc2c(c1)C(=O)N(C)C[C@H](OC)[C@H](C)CN(Cc1cccc(F)c1)[C@@H](C)CO2,inactive
20,COc1cccc(S(=O)(=O)N2C[C@@H](O)COC[C@@H]3O[C@@H](CC(=O)N4CCN(C)CC4)CC[C@H]32)c1,inactive
21,C[C@@H]1CN([C@H](C)CO)S(=O)(=O)c2ccc(Br)cc2O[C@H]1CN(C)CC1CCOCC1,inactive
22,C[C@@H]1CCCCO[C@@H](CN(C)Cc2ccncc2)[C@H](C)CN([C@H](C)CO)C(=O)c2cc(NC(=O)Nc3ccc(C(F)(F)F)cc3)ccc2O1,active
23,COc1cccc(NC(=O)N(C)C[C@H]2Oc3cc(C#Cc4ccncc4)ccc3S(=O)(=O)N([C@H](C)CO)C[C@@H]2C)c1,active

row,SMILES,cytotoxicity call
1,CNC1C(OC2OC(CO)C(N)C(O)C2O)OC2CC(N)C(OC3C(N)CC(N)C(O)C3O)OC2C1O.O=S(=O)(O)O (configuration not stated),inactive
2,O=C(C[C@H]1CC[C@H]2[C@@H](COC[C@H](O)CN2S(=O)(=O)c2ccc(Cl)cc2)O1)N[C@@H]1CCN(Cc2ccccc2)C1,inactive
3,C[C@H](CO)N1C[C@H](C)[C@@H](CN(C)S(=O)(=O)c2ccc(Cl)cc2)Oc2ccc(NC(=O)Nc3ccc(C(F)(F)F)cc3)cc2CC1=O,active
4,OCCNC(=S)Nc1ccccc1,inactive
5,CNC[C@@H]1OCCCC[C@@H](C)Oc2ccc(NC(=O)c3ccncc3)cc2C(=O)N([C@@H](C)CO)C[C@H]1C,inactive
6,COc1ccc(NC(=O)Nc2ccc3c(c2)C(=O)N([C@@H](C)CO)C[C@H](C)[C@@H](CN(C)C(=O)C2CCCCC2)OCCCC[C@@H](C)O3)cc1,inactive
7,C[C@@H]1CN([C@@H](C)CO)S(=O)(=O)c2ccc(C#Cc3cccnc3)cc2O[C@H]1CN(C)C(=O)Nc1ccc2c(c1)OCO2,inactive
8,C[C@H]1CN([C@@H](C)CO)C(=O)c2cccc(NS(=O)(=O)c3ccccc3)c2O[C@H]1CN(C)Cc1ccc(Oc2ccccc2)cc1,inactive
9,COc1ccc(CN(C)C[C@H]2OCCCC[C@H](C)Oc3ccc(NC(=O)Nc4cccc5ccccc45)cc3C(=O)N([C@@H](C)CO)C[C@H]2C)cc1,inactive
10,C[C@@H]1CN([C@@H](C)CO)C(=O)c2cc(NC(=O)NC3CCCCC3)ccc2O[C@H]1CN(C)C(=O)Nc1cccc2ccccc12,inactive
11,COc1ccc(-c2coc3cc(O)ccc3c2=O)c(O)c1O,inactive
12,Cc1csc(-c2nnc(Nc3ccc(Oc4ncccc4-c4ccnc(N)n4)cc3)c3ccccc23)c1,active
13,C[C@H]1CN([C@@H](C)CO)C(=O)c2cccc(NC(=O)c3ccc(-c4nccs4)cc3)c2O[C@H]1CN(C)Cc1ccc(C(=O)Nc2ccccc2N)cc1,inactive
14,NC(=O)NC(=O)C[C@H]1Nc2ccccc2NC1=O,inactive
15,C[C@H](CO)N1C[C@H](C)[C@H](CN(C)Cc2ccc(Oc3ccccc3)cc2)Oc2ccc(NC(=O)Cn3cnnn3)cc2CC1=O,inactive
16,CCOC(=O)C1=C(C)NC(c2ccccc2)=C(C(=O)OCc2ccc([N+](=O)[O-])cc2)[C@@H]1C#Cc1ccccc1,inactive
17,C[C@H](CO)N1C[C@H](C)[C@H](CN(C)CC2CCCCC2)Oc2ccc(NC(=O)Nc3ccc(C(F)(F)F)cc3)cc2C1=O,active
18,C[C@H](CO)N1C[C@H](C)[C@@H](CN(C)Cc2ccc(-c3ccccc3)cc2)Oc2ccc(NS(=O)(=O)c3ccc(Cl)cc3)cc2C1=O,active
19,C[C@@H]1CCCCO[C@@H](CN(C)C(=O)Nc2ccc3c(c2)OCO3)[C@H](C)CN([C@@H](C)CO)C(=O)c2cc(NS(=O)(=O)c3ccc(F)cc3)ccc2O1,inactive
20,COc1ccc(S(=O)(=O)N(C)C[C@H]2Oc3ccc(NC(=O)Nc4c(C)noc4C)cc3CC(=O)N([C@@H](C)CO)C[C@@H]2C)cc1,inactive
21,CC(=O)n1cc([C@@H]2C=C(C(=O)N3CCN(C)CC3)O[C@H](OCc3ccc(CO)cc3)C2)c2ccccc21,inactive
22,COc1ccccc1CNC(=O)C[C@H]1C[C@H]2c3cc(NC(=O)Cc4ccncc4)ccc3O[C@H]2[C@@H](CO)O1,inactive
